# In all, about 25,000 sequences were measured (“ln(normalized median fluorescence intensity)”: median about 9.3, highest 2% from about 10 on). The sample holds the highest values, similar sequences and a random draw of the others, so the mix is not that of the screen.
# Tested on: PF3D7_0420300 AP2 domain 1 (GST-tagged)
# Test: gcPBM binding intensity (ln(normalized median fluorescence intensity)); higher = stronger DNA binding
# Method in brief: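 Binding intensity is the highest Masliner-normalised natural-log median intensity over replicate spots in either probe orientation. To obtain it, GST-tagged P. falciparum DNA-binding domains made in E. coli were incubated for 1 h on an Agilent 4 × 180k array of primer-extended double-stranded 36-bp intergenic genomic probes plus negative controls. Detection used Alexa488 anti-GST antibody with scanning at 488 nm.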
row,Sequence,gcPBM binding intensity (ln)
1,AAATTTTTTAATTTTTCTCATTTAATTTAAAAATTA [GTGCAC_negctrl_site155],8.88
2,CAAACATTTTAATGTACACACACCCACAGACAAACA [CACACA_site5522],9.78
3,TATATAAATTAACCAGTGCATTATTTGGAAATTATT,9.31
4,CGCTTTATTTATATATGTACATATATATATATATAC [XGTACX_site5012],9.33
5,AGATACTTTCCTCAAACACACAAAACTATACAACAA [CACACA_site1474],9.45
6,AACACCCATGGACACACACACATATATATATATATA [CACACA_site5809],9.92
7,TACACATACAGACATACACACATACACATATACACA [CACACA_site6918],9.88
8,CACAAACACCCAAACACACACACACCGACATACATA [CACACA_site4410],10
9,AAAAAAAAAAAACACACACACACATACAAAATATAT [CACACA_site1448],10.3
10,TAAAACATAAGAGACACACACACATATATATATATA [CACACA_site3643],9.9
11,TACACTTTTTTTTGTACACACTAAAAAGATTAACAA [CACACA_site6037],9.07
12,AAAATTAAAATATATACACACATATATATATTAAAT [CACACA_site4419],9.57
13,TATAAAAAATAATACACACACATGGCGACAAAATAA [CACACA_site2420],10.2
14,GTGTCAAATTTTATAACACACAAAAGGTTATATAAG [CACACA_site7839],9.28
15,TACAATGAAAAAATAACATGCAATTATATTTCTCTT [TGCATGCA_site833],9.17
16,AAGATAAAATAATAAAGTACACATATAAATTGAAAA [XGTACX_site2113],9.42
17,AGAAAGAAAGAATACACACACACATATATATATATC [CACACA_site3744],10.4
18,CTTCAATTAAAATTCACACATATAAATTAAAATATT [CACACA_site6129],9.06
19,ATAAAAAAATCAGACACACACACGTAAACACATACA [CACACA_site5529],10.1
20,AACAGATAAAAGGGTACACACATATATACAAGTACA [CACACA_site7959],9.9

row,Sequence,gcPBM binding intensity (ln)
1,AAAAAATAAATAAATACACACAAATCTATATTTATA [CACACA_site7243],9.51
2,CAAGCACCCAGACACACACACACACCCACACCCACA [CACACA_site369],10.2
3,ATAAAACAAAAACACACACACATACACAAAAAAAAA [CACACA_site3848],10.2
4,TACTTACAGATAATAACACACAAGAAAAAAATAAAA [CACACA_site4716],9.8
5,TAATTCTTGTAAAATGTGCGCAGTAGATATAGTTTT,9.27
6,AATACAATATAGTGAAAAATAATTAAATACAATAAG [XGTACX_negctrl_site161],9.6
7,TATATATATAAATACACACACACACCCCAAAGCGTA [CACACA_site4211],10.1
8,AATAATAGAAGCACCCACCCACCACCACCCACACAT [CACACA_negctrl_site1033],11.1
9,AATGTGTAGACACGCACACACAAAAAAATATTTATA [CACACA_site7384],9.6
10,CATACATACAAACACACACACACACCCATATATATA [CACACA_site2918],10.4
11,ACAAATAAAAATATTACACACACTATTATATTGATA [CACACA_site1494],9.86
12,AAAAAATCACAACACACACACACACTAATAAAAAAA [CACACA_site8410],10.2
13,AATATAAAAATGTTTACACACACACGGAAATATATT [CACACA_site7226],10.1
14,TAAATTTATAGACACACACACATATAAATAAATATA [CACACA_site6530],10
15,TTATATATAATATATACACACACATGTATATATAAA [CACACA_site8603],9.45
16,ATAACAAAATAAAACACACACACAAATGTACATATA [CACACA_site2425],10.3
17,AAAAGCAAGTTCCAGGGTACATATATATGAAAAAAC [XGTACX_site2408],9.58
18,CTCAACAAAATATGAGTGCATTGTTATTACATATAT,9.32
19,ATTATACACGCGCGCACACACAACAAAAAAAAAAAA [CACACA_site7630],9.69
20,ATACATATATTAGGATGTACGTTTATTTTAGTTATT [XGTACX_site7169],9.47

row,Sequence,gcPBM binding intensity (ln)
1,TGTTTAACATTTATATGTACATATATTCACATATTA [XGTACX_site342],9.29
2,TATATAACTGTCTTCACACACACATATAAATAAATA [CACACA_site7317],9.77
3,AGGAATATCGAAAACTGTACTTGTATGTTTCATAAA [XGTACX_site6143],9.02
4,TGCTTATATCTTATAATATTTATACATCATAATAAG [CACACA_negctrl_site629],9.17
5,AAATAATATAAACATACACACACACCGATATATATA [CACACA_site8945],10.2
6,GAGAGTAAAACAAATATACACACCATAAAGTTATAA [CACACA_site1686],9.49
7,AAAAAAAATAAACACACACACATACCCATAAATATA [CACACA_site5980],10.1
8,TATAAGAAAAATAACACACACATAAACATAAATACA [CACACA_site5536],9.87
9,CCATAAAAAGGATACACACACACACGCACATATATA [CACACA_site6550],10.2
10,GTACTTGTATTATGCACACATATAATTAAACATATA [CACACA_site3312],9.41
11,TGAATATTCATGTGTGTGCGCATGTTGTTAGACCAT [GTGCAC_site9869],9.69
12,TATTTTATACATATTTTACACACTAATATATACATA [CACACA_site7998],9.42
13,AGAGATATAAGAAAAGCACACACACCCAAAAAAAAA [CACACA_site8917],9.92
14,ATAATTATATTTTATTCACACATCGTTATATAGTAA [CACACA_site4743],9.31
15,TCATAGTATAAACACACACACACACCCATATATATA [CACACA_site8512],10.3
16,TGTTACATAAAATGCACACTTTCAAATATGCTAATA [CACACA_site2925],9.05
17,AATATAAATAAAAACACACACACACGGATATTTATA [CACACA_site7134],10.3
18,ATAAAAAAAAGACACACACACATATATATATATATA [CACACA_site3073],9.67
19,AATTTTTATACGGATACACACAAAAAAAAATAAAAA [CACACA_site897],9.53
20,TACATACACAGACACACACACATATAAATATAAATA [CACACA_site7641],9.95

# Reference: the supplement of paper PMC11417369
